Sampled rows, rich in hits. Any-hit rate of the full collection: about 4.8%.
USP2a block = blocks human ubiquitin-specific protease USP2a. actives 0.01% (n = 330,000). Potency, µM (highest dose often 38.3 µM), inactives show at the top dose activity change, negative = inhibition, most hits filed as inhibitors. USP2 core, Ub-CHOP2 coupled fluorogenic reporter, 485/531. O75604. AID 463254;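 note: potency is the fitted concentration of half-maximal effect; plate controls were DMSO wells for no effect and full inhibition by NEM control for full effect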
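Cell-free coupled assay: 10nM USP2 core preincubated 30min RT with compound in Tris-HCl pH 8.0/CaCl2/CHAPS buffer, then 25nM Ub-CHOP2 and 25nM reporter substrate; fluorescence (Ex 485/Em 531) read after 60min RT, normalized to NEM inhibition, concentration-response curves fitted.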
USP1-UAF1 inh = USP1/UAF1 (human) deubiquitinase inhibition | O94782 | Potency, µM (top dose mostly 57.1 µM), for inactives: at the highest dose activity change, negative = inhibition, usual class: inhibitors | recombinant USP1/UAF1, Ub-Rhodamine cleavage fluorescence | actives 0.23% (n = 390,000); note: potency is the fitted concentration of half-maximal effect; % is set by controls: 0 for no effect and ±100 for the full control effect; nearly all actives have a fitted effect of over 60% in size
Target sequence (O94782 whole entry, looked up): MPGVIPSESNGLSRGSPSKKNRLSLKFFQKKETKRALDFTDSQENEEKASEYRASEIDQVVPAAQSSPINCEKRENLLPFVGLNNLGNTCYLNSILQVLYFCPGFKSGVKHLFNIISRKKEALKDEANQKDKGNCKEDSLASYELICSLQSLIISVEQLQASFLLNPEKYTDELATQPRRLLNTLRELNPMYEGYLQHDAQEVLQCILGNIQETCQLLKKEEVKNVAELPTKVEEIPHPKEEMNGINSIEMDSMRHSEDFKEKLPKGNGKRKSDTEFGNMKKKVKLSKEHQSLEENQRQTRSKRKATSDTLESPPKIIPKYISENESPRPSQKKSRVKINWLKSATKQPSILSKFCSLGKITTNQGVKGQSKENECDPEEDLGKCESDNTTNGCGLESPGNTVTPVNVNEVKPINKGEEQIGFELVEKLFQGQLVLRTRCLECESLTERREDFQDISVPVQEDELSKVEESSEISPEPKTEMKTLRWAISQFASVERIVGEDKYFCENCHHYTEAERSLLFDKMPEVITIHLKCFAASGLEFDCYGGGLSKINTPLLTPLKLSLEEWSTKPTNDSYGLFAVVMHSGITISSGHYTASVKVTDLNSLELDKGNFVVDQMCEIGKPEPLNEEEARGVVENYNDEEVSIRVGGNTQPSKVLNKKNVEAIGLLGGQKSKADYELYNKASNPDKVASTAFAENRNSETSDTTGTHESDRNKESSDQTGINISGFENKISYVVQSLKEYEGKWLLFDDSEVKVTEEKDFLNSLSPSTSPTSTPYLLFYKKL
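USP1/UAF1 complex (1 nM) preincubated 15 min at room temperature with compound, then Ub-Rho substrate (150 nM final) added. Kinetic fluorescence at 480/540 nm over 6 reads at 60 s intervals; 50 mM HEPES pH 7.8, 0.5 mM EDTA, 0.1 mg/ml BSA, 1 mM TCEP, 0.01% Tween-20.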
ATXN viability = reduces viability in counter-screen for ATXN expression inhibitors | S2 cells (HEK-293 line with an ATXN2-luciferase reporter) viability, CellTiter-Fluor protease fluorescence, 24 h | Potency, µM (series often up to 56.7 µM), actives largely listed as cytotoxic | actives 0.49% (n = 400,000) | AID 651635; note: potency is the fitted concentration of half-maximal effect; nearly all actives have a fitted effect of over 40% in size
IL1B secr inh = blocks inflammasome-driven IL-1 beta release | THP-1 LPS/ATP IL-1B secretion, AlphaLISA, 16 h; active compounds read low | activity change, % at 57.5 µM | actives 4.7% (n = 360,000); in the data active = activity change below about -50%; inconclusive = mostly about -30% to -49%; note: % is set by controls: 0 for no effect and ±100 for the full control effect
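THP-1 cells pretreated 1 hr with compounds (up to 57.5 uM final), then stimulated with LPS (250 ng/mL final) plus ATP (1.25 mM final); secreted IL-1B measured by AlphaLISA after 16 hr, decreased signal indicating inhibition.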
ATXN2 expr inh = ATXN2 expression inhibition. Potency, µM (top dose mostly 57 µM), for inactives: top-dose activity change, negative = inhibition, hits mostly inhibitors. actives 0.72% (n = 360,000). HEK-293 ATXN2-luciferase reporter, luminescence, 24 h; note: potency is the fitted concentration of half-maximal effect; % is set by controls: 0 for no effect and ±100 for the full control effect; nearly all actives have a fitted effect of over 55% in size
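ATXN2-luciferase reporter cells (luciferase flanked by upstream and downstream ATXN2 gene portions) were treated 24 h at 37 °C with compounds at up to 57 uM. SteadyGlo luminescence gave expression; GF-AFC fluorescence gave viability.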
Numbers without * were called inactive; ! = a repeat was not active. Unless noted, calls come from the whole dose curve; as a rule, active = well fitted curve in the direction sought with a large enough effect; inconclusive = small, poorly fitted or top-dose-only effect, or another doubt; inactive = no such curve, though single readings can be large; an effect the other way counts as inactive or inconclusive.

For Cc1ccc(NC(=O)N(Cc2cn(C)c3ccccc23)C2CCCCC2)cc1C the results were USP1-UAF1 inh -28%, ATXN viability inactive and ATXN2 expr inh 34%.
CCC(C)c1ccc(NC(=S)NC2CCN(Cc3ccccc3)CC2)cc1 (centres undefined) was read as USP2a block 6%, USP1-UAF1 inh -24%, ATXN viability inconclusive, IL1B secr inh -94* and ATXN2 expr inh inconclusive.
Cc1[nH]nc2ncc(C(=O)c3ccccc3O)cc12 was read as USP2a block 0%, USP1-UAF1 inh -14%, ATXN viability inactive, IL1B secr inh -51* and ATXN2 expr inh 28%.
Screening CN1C(=O)C(O)(CC(=O)/C=C\c2ccc3c(c2)OCO3)c2ccccc21 (centres undefined) returned USP2a block 1%, USP1-UAF1 inh -15%, ATXN viability inconclusive, IL1B secr inh -101* and ATXN2 expr inh -15%.
`CC(C)(CNC(=O)/C=C/c1ccc(F)cc1)CNC(=O)/C=C/c1ccc(F)cc1` gave USP2a block 4%, USP1-UAF1 inh -23%, ATXN viability inconclusive, IL1B secr inh -88* and ATXN2 expr inh 4%.
CCOC(=O)C(C)Oc1cccc2c(=O)n(CC(=O)NCc3ccccc3)ccc12 (centres undefined) was read as USP2a block 9%, USP1-UAF1 inh -1%, ATXN viability inconclusive, IL1B secr inh -98* and ATXN2 expr inh 1%.
`CCn1nc(C)cc1C(=O)NCC1CCC2(CCN(Cc3ccccc3F)CC2)O1` (centres undefined) gave ATXN viability inactive.
Screening O=C(Nc1ncccn1)c1ccc([N+](=O)[O-])o1 returned USP2a block inconclusive, USP1-UAF1 inh 23%, ATXN viability inactive, IL1B secr inh -90* and ATXN2 expr inh -17%.
For Nc1ncnc2c1ncn2Cc1c(F)cccc1Cl the results were ATXN viability inactive and ATXN2 expr inh 9%.
Screening Cc1cccc(OCCSc2nncn2C)c1 returned USP2a block -2%, USP1-UAF1 inh -18%, ATXN viability inactive, IL1B secr inh 11 and ATXN2 expr inh 32%.
For O=C(/C=C/c1ccc(OC(F)F)cc1)Nc1cccc(S(=O)(=O)N2CCOCC2)c1 the results were USP2a block -4%, USP1-UAF1 inh -15%, ATXN viability inconclusive, IL1B secr inh -65* and ATXN2 expr inh inconclusive.
CCN1CCC(NCCc2ccc(F)cc2)CC1 was read as USP2a block 1%, USP1-UAF1 inh -24%, ATXN viability inactive, IL1B secr inh -54* and ATXN2 expr inh -18%.
O=C(Nc1ccc(Cl)cc1)Nc1ccc2c(c1)N1CCN=C1S2 was read as USP2a block 1%, USP1-UAF1 inh -3%, ATXN viability inactive, IL1B secr inh -66* and ATXN2 expr inh -13%.
N#CC1(NC(=O)COc2ccccc2[N+](=O)[O-])CCCCC1 was read as USP2a block 0%, USP1-UAF1 inh -16%, ATXN viability inactive, IL1B secr inh 57 and ATXN2 expr inh 8%.
For CCCCCC(=O)O[C@]1(C(C)=O)CC[C@H]2[C@@H]3CCC4=CC(=O)CC[C@]4(C)[C@H]3CC[C@@]21C the results were USP2a block 0%, USP1-UAF1 inh -25%, ATXN viability 35µM*!, IL1B secr inh 0 and ATXN2 expr inh 28µM*!.
For CCc1ccc(NC(=O)c2cnc(SC)nc2C)cc1 the results were USP2a block 2%, USP1-UAF1 inh 0%, ATXN viability inactive, IL1B secr inh 22 and ATXN2 expr inh 20%.
For CCOC(=O)c1c(C)n(C)c2cc(Br)c(O)c(O)c12 the results were USP2a block 1%, USP1-UAF1 inh -27%, ATXN viability inactive and IL1B secr inh 0.

Source: PubChem
